# Measurements published in PMC8384837, “Expanding the binding specificity for RNA recognition by a PUF domain”.
# Experiments:
# Assay in all cases: yeast three-hybrid, YBZ-1, SC-Leu-His + 0.5 mM 3-AT, 4 days
# Settings in all cases: tags: N-Gal4 AD-HA kept; label: inside an RPR1-promoter hybrid RNA with tandem MS2 sites; ssRNA
# PUM1 PUF domain R4-SMC = PUM1 PUF domain R4-SMC (Homo sapiens, UniProt Q14671 828-1176, N971S;H972M;Q975C)
# How it was run: (§1)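 Each repeat of the Pumilio-1 PUF domain was randomized at its three base-contacting residues, and these libraries were co-expressed from a centromeric plasmid with matching RNA elements in strain YBZ-1. After four days on SC-Leu (input) or SC-Leu-His + 0.5 mM 3-AT (selection), the repeat regions were PCR-amplified and Illumina-sequenced. The interaction score compares variant frequency between input and selection as a log change, computed in log2 with a pseudocount of 1 for absent variants.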
# PUM1 PUF domain R5-RFP = PUM1 PUF domain R5-RFP (Homo sapiens, UniProt Q14671 828-1176, C1007R;R1008F;Q1011P)
# How it was run: as §1
# PUM1 PUF domain R8-PYG = PUM1 PUF domain R8-PYG (Homo sapiens, UniProt Q14671 828-1176, N1122P;Q1126G)
# How it was run: as §1
# PUM1 PUF domain R3-LFC = PUM1 PUF domain R3-LFC (Homo sapiens, UniProt Q14671 828-1176, C935L;R936F;Q939C)
# How it was run: as §1
# PUM1 PUF domain R7-RGS = PUM1 PUF domain R7-RGS (Homo sapiens, UniProt Q14671 828-1176, S1079R;N1080G;E1083S)
# How it was run: as §1
# PUM1 PUF domain R2-LFG = PUM1 PUF domain R2-LFG (Homo sapiens, UniProt Q14671 828-1176, N899L;Y900F;Q903G)
# How it was run: as §1
# PUM1 PUF domain R4-GNL = PUM1 PUF domain R4-GNL (Homo sapiens, UniProt Q14671 828-1176, N971G;H972N;Q975L)
# How it was run: as §1
# PUM1 PUF domain R4-PWK = PUM1 PUF domain R4-PWK (Homo sapiens, UniProt Q14671 828-1176, N971P;H972W;Q975K)
# How it was run: as §1
# PUM1 PUF domain R5-KKE = PUM1 PUF domain R5-KKE (Homo sapiens, UniProt Q14671 828-1176, C1007K;R1008K;Q1011E)
# How it was run: as §1
# PUM1 PUF domain R2-AFS = PUM1 PUF domain R2-AFS (Homo sapiens, UniProt Q14671 828-1176, N899A;Y900F;Q903S)
# How it was run: as §1
sequence,measurement,setting,value
GGCUAGAACUAGUGGAUCCCCCGGCGCCCGGCGGCUCGAGCCCGGGUAAGUGUAAAUAGUCUGCAUGCCGCCGGGCGCCAUGCCUGCAGGUCGACUCUAGAAAACAUG,binding signal,PUM1 PUF domain R4-SMC,3.15 log2 enrichment (interaction score)
same,binding signal,PUM1 PUF domain R5-RFP,2.31 log2 enrichment (interaction score)
same,binding signal,PUM1 PUF domain R8-PYG,1.81 log2 enrichment (interaction score)
same,binding signal,PUM1 PUF domain R3-LFC,1.84 log2 enrichment (interaction score)
GGCUAGAACUAGUGGAUCCCCCGGCGCCCGGCGGCUCGAGCCCGGGUAAGUCUAAAUAGUCUGCAUGCCGCCGGGCGCCAUGCCUGCAGGUCGACUCUAGAAAACAUG,binding signal,PUM1 PUF domain R7-RGS,1.66 log2 enrichment (interaction score)
GGCUAGAACUAGUGGAUCCCCCGGCGCCCGGCGGCUCGAGCCCGGGUAAGCGUAAAUAGUCUGCAUGCCGCCGGGCGCCAUGCCUGCAGGUCGACUCUAGAAAACAUG,binding signal,PUM1 PUF domain R8-PYG,2.76 log2 enrichment (interaction score)
GGCUAGAACUAGUGGAUCCCCCGGCGCCCGGCGGCUCGAGCCCGGGUAAGUGUAAGUAGUCUGCAUGCCGCCGGGCGCCAUGCCUGCAGGUCGACUCUAGAAAACAUG,binding signal,PUM1 PUF domain R3-LFC,5.61 log2 enrichment (interaction score)
GGCUAGAACUAGUGGAUCCCCCGGCGCCCGGCGGCUCGAGCCCGGGUAAGUGUAAAGAGUCUGCAUGCCGCCGGGCGCCAUGCCUGCAGGUCGACUCUAGAAAACAUG,binding signal,PUM1 PUF domain R2-LFG,0.94 log2 enrichment (interaction score)
GGCUAGAACUAGUGGAUCCCCCGGCGCCCGGCGGCUCGAGCCCGGGUAAGUGUAUAUAGUCUGCAUGCCGCCGGGCGCCAUGCCUGCAGGUCGACUCUAGAAAACAUG,binding signal,PUM1 PUF domain R4-SMC,2.83 log2 enrichment (interaction score)
same,binding signal,PUM1 PUF domain R4-GNL,3.47 log2 enrichment (interaction score)
same,binding signal,PUM1 PUF domain R4-PWK,6.97 log2 enrichment (interaction score)
GGCUAGAACUAGUGGAUCCCCCGGCGCCCGGCGGCUCGAGCCCGGGUAAGUGUCAAUAGUCUGCAUGCCGCCGGGCGCCAUGCCUGCAGGUCGACUCUAGAAAACAUG,binding signal,PUM1 PUF domain R5-KKE,5.07 log2 enrichment (interaction score)
same,binding signal,PUM1 PUF domain R5-RFP,4.87 log2 enrichment (interaction score)
GGCUAGAACUAGUGGAUCCCCCGGCGCCCGGCGGCUCGAGCCCGGGUAAGUGUAAAAAGUCUGCAUGCCGCCGGGCGCCAUGCCUGCAGGUCGACUCUAGAAAACAUG,binding signal,PUM1 PUF domain R2-AFS,3.67 log2 enrichment (interaction score)
same,binding signal,PUM1 PUF domain R2-LFG,3.76 log2 enrichment (interaction score)
GGCUAGAACUAGUGGAUCCCCCGGCGCCCGGCGGCUCGAGCCCGGGUAAGUUUAAAUAGUCUGCAUGCCGCCGGGCGCCAUGCCUGCAGGUCGACUCUAGAAAACAUG,binding signal,PUM1 PUF domain R7-RGS,3.37 log2 enrichment (interaction score)
GGCUAGAACUAGUGGAUCCCCCGGCGCCCGGCGGCUCGAGCCCGGGUAAGUGUACAUAGUCUGCAUGCCGCCGGGCGCCAUGCCUGCAGGUCGACUCUAGAAAACAUG,binding signal,PUM1 PUF domain R4-GNL,1.04 log2 enrichment (interaction score)
same,binding signal,PUM1 PUF domain R4-PWK,6.55 log2 enrichment (interaction score)
